About 83,000 compounds went through this panel and 20% of them were active in at least one assay; those are over-represented in the sample as a whole.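 A percent growth of 40 corresponds to 60% growth inhibition; 0 means no net growth; -100 means all cells died. Active threshold: below 10.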 The source made the active and inactive calls.
The molecules below were run on TK-10 renal (assay: NCI-60 one-dose screen, 48 h (100 = growth as untreated, 0 = no growth, -100 = all killed)). Conditions: 10 µM.

Q: Which growth does the source give for `O=C1/C(=C/c2ccc(O)cc2)Oc2ccc(Cl)cc21` here?
A: The growth was 117% (inactive).

Q: For `COc1cc(C(=O)n2nc(N)c3c(C)cc(C)nc32)cc(OC)c1OC`, which growth is on record?
A: The growth was 98.3% (inactive).

Q: How did the growth turn out when `C#Cc1ccc(-n2c(/C=C/c3cc(OC)c(OC)c(OC)c3)nc3ncccc3c2=O)cc1` was run?
A: The growth was 112% (inactive).

Q: How did the growth turn out when `COC(=O)[C@]12CC[C@@H](C)[C@H](C)[C@@H]1C1=CC[C@@H]3[C@@]4(C)C[C@@H](O)[C@H](O)[C@@](C)(CO)[C@@H]4[C@H](O)C[C@@]3(C)[C@]1(C)CC2` was run?
A: The growth was -56.9% (active).

Q: For `Oc1ccccc1-c1nnc(Cn2c(Cc3cccc4ccccc34)nc3ccccc32)o1`, which growth is on record?
A: The growth was 99.2% (inactive).

Q: `COc1ccc(-c2nc(SCC(=O)c3ccc(Br)cc3)[nH]c(=O)c2C#N)cc1` was tested. Which growth did it give?
A: Its growth is 99.6% (inactive).

Q: How did the growth turn out when `COc1ccc(C2C=C(c3ccc(Cl)c(Cl)c3)N=C3SC(C)=CN32)cc1` (stereo not drawn) was run?
A: Its growth is 92.8% (inactive).

Q: Which growth does the source give for `CCOc1nc(-c2ccccc2)cc2c(O)c(C(=O)NC(C)C)[nH]c(=O)c12` here?
A: The growth was 133% (inactive).

Q: For `S=c1c2ncccc2c(-c2ccccn2)nn1Cc1ccccn1`, which growth is on record?
A: The growth was 99.5% (inactive).

Q: Which growth does the source give for `Nc1cc(O)cc(O)c1` here?
A: The growth was 87.4% (inactive).

Q: Which growth does the source give for `COc1c(-c2c3sc(=O)[nH]c3nc3c2c(=O)[nH]n3C(C)C)cc2c(c1OC)OCO2` here?
A: Its growth is 98.7% (inactive).

Q: With `Cc1c(C(=O)N[C@H](CO)Cc2ccccc2)[nH]c2ccc(Cl)cc2c1=O` as the molecule, how does the growth read?
A: The growth was 94.5% (inactive).

Q: With `COc1cc(Cn2c(-c3ccccc3)c(Cl)c3c2-c2oncc2CC3)cc(OC)c1` as the molecule, how does the growth read?
A: The growth was 104% (inactive).

Q: For `C/C=C\COc1cc(C)c(Cl)cc1Cl`, which growth is on record?
A: The growth was 125% (inactive).

Q: How did the growth turn out when `CCOC(=O)CNC(=O)Nc1ccc(Oc2ccc(NC(=O)NCC(=O)OCC)cc2)cc1` was run?
A: Its growth is 114% (inactive).

Q: For `c1ccc(CNc2nc(Nc3ccc(-c4nc5ccccc5[nH]4)cc3)c3cn[nH]c3n2)cc1`, which growth is on record?
A: The growth was 20.4% (inactive).

Q: With `c1ccc(COCC[P+](c2ccccc2)(c2ccccc2)c2ccccc2)cc1` as the molecule, how does the growth read?
A: Its growth is 8.09% (active).

Q: With `CCOC(=O)C1=C(Nc2ccc(OC)cc2)C(N)=NC1=N` as the molecule, how does the growth read?
A: Its growth is 59.2% (inactive).

Q: For `NC(=O)C1CCCN(Cc2c[nH]c3ccccc23)C1` (stereo not drawn), which growth is on record?
A: Its growth is 93.7% (inactive).

Q: For `CC(=O)n1nc(C(=O)OC(C)(C)C)c2cc(F)c(F)cc21`, which growth is on record?
A: The growth was 113% (inactive).

Q: How did the growth turn out when `Cc1cc(Cl)ccc1Nc1nc(C(F)(F)F)ccc1C(=O)N/N=C/c1ccccc1Cl` was run?
A: Its growth is 19% (inactive).

Q: With `CN1/C(=C\C(I)C(I)C2=[N+](C)c3ccccc3C2(C)C)C(C)(C)c2ccccc21` (stereo not drawn) as the molecule, how does the growth read?
A: Its growth is 18.7% (inactive).

Q: `N#C/C(=C/c1cc([N+](=O)[O-])ccc1Cl)C(N)=O` was tested. Which growth did it give?
A: The growth was 108% (inactive).

Q: For `CCCCCCCCCCCC(=O)NCCCN(C)C`, which growth is on record?
A: The growth was 96% (inactive).

Q: For `CCc1nn2c(-c3cc(OC)c(OC)c(OC)c3)c(-c3cc(OC)c(OC)c(OC)c3)nc2s1`, which growth is on record?
A: Its growth is 73% (inactive).

Q: With `CCN1CCN(c2nc(NNC(=O)c3cccc(OC)c3)nc(N3CCN(C(c4ccccc4)c4ccccc4)CC3)n2)CC1` as the molecule, how does the growth read?
A: Its growth is 79.7% (inactive).

Q: Which growth does the source give for `CCCCOCCOCCOCc1cc2c(cc1Br)OCO2` here?
A: Its growth is 96.3% (inactive).

Q: With `CCCCCCCCCCCCCC[n+]1ccccc1` as the molecule, how does the growth read?
A: Its growth is -70.4% (active).

Q: How did the growth turn out when `Cc1cc(C)c2nc(C)c(C)[n+]([O-])c2c1` was run?
A: Its growth is 99.3% (inactive).

Q: `Clc1cc(Cl)c(OCCCCCCN2CCNCC2)c(Cl)c1` was tested. Which growth did it give?
A: The growth was 65.9% (inactive).

Q: How did the growth turn out when `COc1ccc(NC(=O)c2sc3nc4c(cc3c2N)C(O)CCC4)cc1` (stereo not drawn) was run?
A: The growth was 122% (inactive).

Q: Which growth does the source give for `Cc1cc(C(C)(C)CC(C)(C)C)ccc1OCCOCC[N+](C)(C)Cc1ccccc1` here?
A: The growth was -11.6% (active).

Q: Which growth does the source give for `CCCCCC(=O)N1c2ccccc2NC2=C(C(=O)CC(c3ccc(OC)c(OC)c3)C2)C1c1ccc(C(F)(F)F)cc1` (stereo not drawn) here?
A: The growth was 64.4% (inactive).

Q: `COc1cc(C2C(C#N)=C(c3c[nH]c4ccccc34)Nc3nc(N)[nH]c(=O)c32)cc(OC)c1OC` (stereo not drawn) was tested. Which growth did it give?
A: The growth was 123% (inactive).

Q: `COc1ccc(-c2nc(-c3nc4ccc(C)cc4[nH]3)c3ccccn23)cc1` was tested. Which growth did it give?
A: Its growth is 69.4% (inactive).

Q: With `COCCOC(=O)NC(=O)Nc1ccc(/C(=N/O)c2ccc(Cl)cc2)cc1` as the molecule, how does the growth read?
A: Its growth is 62.6% (inactive).

Q: `CCN(CCCNC(=O)Cc1cc(=O)oc2cc(N(C)C)ccc12)CCNc1ccnc2cc(Cl)ccc12` was tested. Which growth did it give?
A: The growth was 87.4% (inactive).

Q: For `CC(C)c1ncc(CO)n1Cc1c(Cl)cccc1Cl`, which growth is on record?
A: The growth was 95% (inactive).

What follows are molecules tested on ACHN renal in the same assay as above. Conditions: 10 µM.

Q: With `O=C1/C(=C/c2ccc(O)cc2)Oc2ccc(Cl)cc21` as the molecule, how does the growth read?
A: Its growth is 95.4% (inactive).

Q: Which growth does the source give for `COc1cc(C(=O)n2nc(N)c3c(C)cc(C)nc32)cc(OC)c1OC` here?
A: The growth was 91.9% (inactive).

Q: For `C#Cc1ccc(-n2c(/C=C/c3cc(OC)c(OC)c(OC)c3)nc3ncccc3c2=O)cc1`, which growth is on record?
A: The growth was 60.5% (inactive).

Q: Which growth does the source give for `COC(=O)[C@]12CC[C@@H](C)[C@H](C)[C@@H]1C1=CC[C@@H]3[C@@]4(C)C[C@@H](O)[C@H](O)[C@@](C)(CO)[C@@H]4[C@H](O)C[C@@]3(C)[C@]1(C)CC2` here?
A: The growth was -48.3% (active).

Q: For `Oc1ccccc1-c1nnc(Cn2c(Cc3cccc4ccccc34)nc3ccccc32)o1`, which growth is on record?
A: The growth was 93.9% (inactive).

Q: `COc1ccc(-c2nc(SCC(=O)c3ccc(Br)cc3)[nH]c(=O)c2C#N)cc1` was tested. Which growth did it give?
A: The growth was 122% (inactive).

Q: `COc1ccc(C2C=C(c3ccc(Cl)c(Cl)c3)N=C3SC(C)=CN32)cc1` (stereo not drawn) was tested. Which growth did it give?
A: Its growth is 103% (inactive).

Q: Which growth does the source give for `CCOc1nc(-c2ccccc2)cc2c(O)c(C(=O)NC(C)C)[nH]c(=O)c12` here?
A: The growth was 97.6% (inactive).

Q: With `S=c1c2ncccc2c(-c2ccccn2)nn1Cc1ccccn1` as the molecule, how does the growth read?
A: Its growth is 104% (inactive).

Q: `Nc1cc(O)cc(O)c1` was tested. Which growth did it give?
A: Its growth is 105% (inactive).

Q: How did the growth turn out when `Cc1c(C(=O)N[C@H](CO)Cc2ccccc2)[nH]c2ccc(Cl)cc2c1=O` was run?
A: The growth was 101% (inactive).

Q: `COc1cc(Cn2c(-c3ccccc3)c(Cl)c3c2-c2oncc2CC3)cc(OC)c1` was tested. Which growth did it give?
A: Its growth is 69.2% (inactive).

Q: `C/C=C\COc1cc(C)c(Cl)cc1Cl` was tested. Which growth did it give?
A: The growth was 128% (inactive).

Q: How did the growth turn out when `CCOC(=O)CNC(=O)Nc1ccc(Oc2ccc(NC(=O)NCC(=O)OCC)cc2)cc1` was run?
A: Its growth is 102% (inactive).

Q: For `c1ccc(CNc2nc(Nc3ccc(-c4nc5ccccc5[nH]4)cc3)c3cn[nH]c3n2)cc1`, which growth is on record?
A: Its growth is -5.37% (active).

Q: With `c1ccc(COCC[P+](c2ccccc2)(c2ccccc2)c2ccccc2)cc1` as the molecule, how does the growth read?
A: Its growth is 45.2% (inactive).

Q: For `CCOC(=O)C1=C(Nc2ccc(OC)cc2)C(N)=NC1=N`, which growth is on record?
A: Its growth is 46.6% (inactive).

Q: With `NC(=O)C1CCCN(Cc2c[nH]c3ccccc23)C1` (stereo not drawn) as the molecule, how does the growth read?
A: The growth was 103% (inactive).

Q: Which growth does the source give for `CC(=O)n1nc(C(=O)OC(C)(C)C)c2cc(F)c(F)cc21` here?
A: Its growth is 108% (inactive).

Q: How did the growth turn out when `Cc1cc(Cl)ccc1Nc1nc(C(F)(F)F)ccc1C(=O)N/N=C/c1ccccc1Cl` was run?
A: The growth was 16% (inactive).

Q: `CN1/C(=C\C(I)C(I)C2=[N+](C)c3ccccc3C2(C)C)C(C)(C)c2ccccc21` (stereo not drawn) was tested. Which growth did it give?
A: The growth was 4.88% (active).

Q: How did the growth turn out when `N#C/C(=C/c1cc([N+](=O)[O-])ccc1Cl)C(N)=O` was run?
A: Its growth is 105% (inactive).

Q: `CCCCCCCCCCCC(=O)NCCCN(C)C` was tested. Which growth did it give?
A: The growth was 99.9% (inactive).

Q: With `CCc1nn2c(-c3cc(OC)c(OC)c(OC)c3)c(-c3cc(OC)c(OC)c(OC)c3)nc2s1` as the molecule, how does the growth read?
A: The growth was 74% (inactive).

Q: For `CCN1CCN(c2nc(NNC(=O)c3cccc(OC)c3)nc(N3CCN(C(c4ccccc4)c4ccccc4)CC3)n2)CC1`, which growth is on record?
A: The growth was 56.1% (inactive).

Q: For `CCCCOCCOCCOCc1cc2c(cc1Br)OCO2`, which growth is on record?
A: Its growth is 98.8% (inactive).

Q: How did the growth turn out when `Cc1cc(C)c2nc(C)c(C)[n+]([O-])c2c1` was run?
A: The growth was 109% (inactive).

Q: With `Clc1cc(Cl)c(OCCCCCCN2CCNCC2)c(Cl)c1` as the molecule, how does the growth read?
A: Its growth is 47.2% (inactive).

Q: How did the growth turn out when `COc1ccc(NC(=O)c2sc3nc4c(cc3c2N)C(O)CCC4)cc1` (stereo not drawn) was run?
A: The growth was 113% (inactive).

Q: Which growth does the source give for `CCCCCC(=O)N1c2ccccc2NC2=C(C(=O)CC(c3ccc(OC)c(OC)c3)C2)C1c1ccc(C(F)(F)F)cc1` (stereo not drawn) here?
A: The growth was 58.3% (inactive).

Q: How did the growth turn out when `COc1cc(C2C(C#N)=C(c3c[nH]c4ccccc34)Nc3nc(N)[nH]c(=O)c32)cc(OC)c1OC` (stereo not drawn) was run?
A: Its growth is 95% (inactive).

Q: For `COc1ccc(-c2nc(-c3nc4ccc(C)cc4[nH]3)c3ccccn23)cc1`, which growth is on record?
A: Its growth is 55.6% (inactive).

Q: How did the growth turn out when `COCCOC(=O)NC(=O)Nc1ccc(/C(=N/O)c2ccc(Cl)cc2)cc1` was run?
A: The growth was 39% (inactive).

Q: `CCN(CCCNC(=O)Cc1cc(=O)oc2cc(N(C)C)ccc12)CCNc1ccnc2cc(Cl)ccc12` was tested. Which growth did it give?
A: The growth was 78.6% (inactive).

Q: Which growth does the source give for `CC(C)c1ncc(CO)n1Cc1c(Cl)cccc1Cl` here?
A: The growth was 99.9% (inactive).

— PubChem BioAssay (NCI)
